# Reference: PubChem BioAssay (NCI)
# The panel holds about 83,000 compounds, 20% with a hit somewhere; the sample as a whole holds those more often.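 How to read the values: 0–100, growth inhibition (40 = 60% inhibited); 0, no net growth; -100 to 0, cell death (-40 = 40% of starting cells died; -100 = all dead).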 Values without a mark were called inactive. The source made the active and inactive calls. Rule for the calls: active = growth percent below 10; inactive = the rest.
# Assays:
# Test in all cases: NCI-60 one-dose screen, 48 h (100 = growth as untreated, 0 = no growth, -100 = all killed)
# Settings in all cases: 10 µM unless noted
# [1] = tested on: SR leukemia
# [2] = tested on: RPMI-8226 leukemia
# [3] = tested on: OVCAR-8 ovarian
# [4] = tested on: OVCAR-5 ovarian
# [5] = tested on: OVCAR-4 ovarian
# [6] = tested on: SK-OV-3 ovarian
# [7] = tested on: IGROV1 ovarian
# [8] = tested on: OVCAR-3 ovarian
# [9] = tested on: HS 578T breast
# [10] = tested on: NCI/ADR-RES ovarian
# [11] = tested on: T-47D breast
# [12] = tested on: BT-549 breast
# [13] = tested on: MDA-MB-435 melanoma
# [14] = tested on: SW-620 colon
# [15] = tested on: MCF7 breast
# [16] = tested on: HCT-116 colon
# [17] = tested on: HCC-2998 colon
# [18] = tested on: KM12 colon
Structure (SMILES),growth [1],growth [2],growth [3],growth [4],growth [5],growth [6],growth [7],growth [8],growth [9],growth [10],growth [11],growth [12],growth [13],growth [14],growth [15],growth [16],growth [17],growth [18]
CCNc1nnc(COc2ccc(CNC(=O)CCCC/C=C/C(C)C)cc2OC)o1,89%,95.5%,106%,103%,103%,91.5%,103%,106%,98.6%,102%,81%,102%,104%,110%,95.2%,87.2%,103%,98.2%
O=C(NC1CCN(Cc2ccccc2)CC1)c1cc(-c2cccnc2)nc2ccc(Cl)cc12,23%,47.3%,77.5%,80.5%,70.5%,102%,80.5%,94.4%,83.4%,67%,45%,75.5%,75%,27%,70.9%,57.6%,64.9%,39.2%
Nc1ccc(S(=O)(=O)Nc2cc(F)cc(F)c2)cc1,112%,106%,102%,55.5%,101%,104%,-22% (active),111%,92.7%,117%,105%,88.1%,102%,91.6%,108%,109%,106%,
CC(=O)Nc1ccc(CC#N)cc1Br,112%,109%,110%,109%,98.2%,104%,110%,108%,89.9%,116%,94.4%,109%,104%,99.3%,96.7%,96.8%,96.7%,107%
COc1cc2ncnc(-n3ncc4cc(NC(=O)Nc5ccccc5)ccc43)c2cc1OC,26.6%,15.6%,50.1%,24.7%,7.2% (active),3.75% (active),5.95% (active),36.1%,-18.9% (active),39.2%,-7.28% (active),24.9%,31.6%,49.5%,-20.3% (active),6.38% (active),34.1%,4.62% (active)
COc1ccc2c(c1)/C(=C/c1c(-c3cc(OC)c(OC)c(OC)c3)nc3sccn13)C(=O)N2,-41.1% (active),60.7%,105%,85.2%,95.8%,106%,29.2%,99.5%,85.7%,98.9%,86.6%,98.9%,100%,99.9%,92.4%,88.3%,106%,84%
Cc1nnc(-c2cc3c(ccc4ccccc43)oc2=O)c2cn(-c3ccc(Cl)cc3)nc12,80.4%,75%,96.3%,108%,83.8%,91.7%,87%,89.8%,93.8%,96.3%,76.2%,105%,107%,99.3%,80.1%,85.6%,97.3%,94.4%
O=C(O)c1ccc(-c2nn(-c3ccc(C(=O)O)cc3)cc2CNc2ccc(Br)cc2)cc1,107%,108%,104%,102%,104%,102%,115%,104%,107%,112%,96.6%,98.8%,107%,107%,90.3%,101%,102%,98.1%
CC(=O)NCCN,97%,105%,93.4%,102%,115%,116%,111%,113%,103%,113%,97.5%,102%,107%,107%,104%,102%,97.4%,113%
N=C(N)c1ccc(-c2ccc(-c3cc(Cl)cc(Cl)c3)s2)cc1,-16.6% (active),-48.9% (active),-12.5% (active),-78.3% (active),-66.1% (active),-78.6% (active),-73.8% (active),-83.4% (active),-46.8% (active),-47.4% (active),-54% (active),-45.7% (active),-90.2% (active),-70.9% (active),-72.5% (active),-78.7% (active),-65.2% (active),-77.4% (active)
CC[N+](C)(C)N,93.8%,101%,98.3%,111%,102%,109%,111%,114%,108%,109%,103%,105%,109%,105%,91.7%,99%,113%,
COc1ccc(/C=C(/C(=O)N2CCN(c3ccc(C)cc3)CC2)c2cc(OC)c(OC)c(OC)c2)cc1N,11.3%,12.8%,21.6%,27.1%,43.9%,26.2%,24.7%,-27.8% (active),32.6%,13.7%,97.2%,16.6%,-43.8% (active),27.1%,12%,3.55% (active),31.8%,3.83% (active)
Cc1nn(-c2ccccc2)c(N)c1N=C1NC(=O)/C(=C/c2ccc(Cl)cc2)S1,34.1%,49.5%,91.6%,86.6%,75.2%,88%,104%,68.8%,93.1%,92.2%,74.4%,75.8%,66.9%,82.2%,70.9%,83.6%,121%,78.3%
Ic1ccc(SSc2ccc(I)cc2)cc1,60.6%,95.6%,92.6%,114%,99.7%,113%,82.4%,102%,96.9%,101%,79.7%,41.5%,100%,106%,92.4%,83.7%,104%,82.2%
COc1ccc(C2C3(C#N)C(N)=NC(=C(C#N)C#N)C23C#N)cc1OC (stereo unspecified),83.6%,117%,106%,93.3%,110%,109%,113%,109%,96.5%,114%,110%,93.3%,107%,106%,108%,112%,122%,
CCOC(=O)NC1=NCC(C)(C)S1,104%,108%,104%,98.9%,102%,95.2%,111%,97.4%,98.7%,103%,93.8%,106%,100%,103%,100%,105%,98.3%,101%
O=c1c(N=Nc2nccs2)c(-c2ccccc2)[nH]n1-c1nc(-c2ccccc2)cs1,33.4%,16.1%,28.1%,98.9%,39.5%,23.5%,44.2%,31.6%,38.4%,10.1%,43.7%,19%,26.7%,40.2%,59.1%,26.9%,42.2%,28.5%
O=C(OCC1CC2(Cl)C(Cl)=C(Cl)C1(Cl)C2(Cl)Cl)C1C(C(=O)OCC2CC3(Cl)C(Cl)=C(Cl)C2(Cl)C3(Cl)Cl)C2(Cl)C(Cl)=C(Cl)C1(Cl)C2(Cl)Cl (stereo unspecified),93%,103%,104%,105%,110%,110%,115%,107%,117%,106%,105%,97.5%,106%,107%,96.9%,101%,102%,

Structure (SMILES),growth [1],growth [2],growth [3],growth [4],growth [5],growth [6],growth [7],growth [8],growth [9],growth [10],growth [11],growth [12],growth [13],growth [14],growth [15],growth [16],growth [17],growth [18]
COc1ccc(OC)c(Cn2cc3c(c2)-c2oncc2CC3)c1,22.7%,42.5%,55.5%,58.1%,69.1%,11.6%,31.2%,-4.75% (active),19.2%,1.37% (active),36.1%,33.3%,-40.1% (active),22.4%,8.44% (active),16.8%,66.6%,28.9%
Cc1ccc(NCc2cn(-c3ccc(C(=O)O)cc3)nc2-c2ccc(C(=O)O)cc2)cc1,103%,109%,97.8%,106%,109%,102%,107%,101%,101%,102%,98.6%,108%,107%,110%,93.6%,100%,101%,
CCC(C)(C)c1ccc(OCCCCCCN2CCNCC2)cc1,-2.78% (active),-16.4% (active),75.2%,91.6%,70%,101%,87.3%,69.4%,64.2%,76.4%,40%,89.1%,25.9%,-10.4% (active),4.81% (active),6.39% (active),-13.5% (active),
Nc1cc(N)c2nc(NCCc3ccc(Cl)c(Cl)c3)cnc2c1,-69.7% (active),-48.9% (active),32.6%,31%,-96.7% (active),88.8%,21.3%,-43.4% (active),62.1%,89.6%,-27.2% (active),96.6%,-50% (active),51.3%,-43.5% (active),-42.5% (active),44.7%,
N=c1c2c(=O)n3c(nc2nc2sc4ccc(Cl)cc4n12)-c1ccccc1Sc1ccccc1-3,5.86% (active),7.72% (active),19.8%,48.2%,0.243% (active),19.5%,2.34% (active),20.9%,35.1%,12.3%,1.99% (active),1.57% (active),0.844% (active),26.1%,6.98% (active),7.35% (active),6.95% (active),22.6%
NNC(=O)CNc1ccc2ccccc2c1,55%,113%,108%,195%,108%,106%,-27.9% (active),114%,93.3%,113%,108%,93.4%,111%,99.8%,102%,107%,140%,97.2%
CC1(C)CC(=O)C2=C(C1)Oc1nc(N)c(C#N)c(N)c1C2c1ccc(F)cc1 (stereo unspecified),55.3%,163%,106%,105%,102%,115%,500%,121%,103%,122%,116%,100%,112%,101%,109%,109%,132%,109%
CCCCCCCCCC[N+](C)(C)N,72.7%,78.1%,88.1%,101%,99.1%,99.4%,83.8%,100%,91.9%,112%,96.7%,84.2%,91.9%,102%,98%,95.5%,98.5%,99.8%
[2H]c1nc(=Nc2cc(NC(=O)C=C)c(N(C)CCN(C)C)cc2OC)[nH]c(-c2cn(C([2H])([2H])[2H])c3ccccc23)c1[2H],-13.7% (active),19%,53.3%,54.2%,57.6%,3.49% (active),19.1%,50.6%,63.7%,39.1%,33%,62.9%,22.2%,21.1%,23.4%,13.7%,51%,
COc1ccc2sc(-n3nc4nc5n(c(=O)c4c3N)-c3ccccc3Sc3ccccc3-5)nc2c1,65.2%,45.5%,81.7%,126%,66.4%,91.8%,67.9%,76.6%,90.6%,74%,29.2%,73.2%,79.5%,95.6%,54.2%,65.7%,93.6%,81.4%
[N-]=[N+]=Nc1ncc(-c2ccc(C(F)(F)F)cc2)c(NC2CCCCCC2)n1,-21.8% [100 µM] (active),-21% [100 µM] (active),37.2% [100 µM],65% [100 µM],28.9% [100 µM],71.6% [100 µM],36.3% [100 µM],7.63% [100 µM] (active),52.3% [100 µM],43.7% [100 µM],21.3% [100 µM],45.4% [100 µM],19.1% [100 µM],27.2% [100 µM],16.3% [100 µM],16% [100 µM],39.7% [100 µM],
O=C(CCl)c1ccc2c(c1)CCCC2,7.36% (active),84.6%,95.6%,107%,107%,110%,89.2%,114%,94.7%,108%,87.9%,83.5%,111%,82.6%,86.5%,84.2%,111%,107%
CCC(CCCN1C(=O)c2ccccc2C1=O)Nc1cc(OC)cc2c(C)ccnc12 (stereo unspecified),54.9%,96%,98.7%,99.9%,73.8%,100%,137%,99.1%,86.7%,121%,85.9%,78.7%,99.2%,85.6%,91.5%,98%,69%,102%
C=CCSc1nnc(COc2ccc3c(C)c(Cc4ccccc4)c(=O)oc3c2C)o1,77.7%,99.9%,97.6%,104%,96.1%,108%,112%,108%,94.5%,98%,96%,100%,103%,99.2%,95.7%,95.6%,104%,101%
CC(O)C(N)=O (stereo unspecified),102%,111%,110%,101%,97.4%,110%,116%,107%,108%,118%,94.7%,102%,103%,105%,94.6%,94.2%,100%,103%
Cc1ccnc2c(NC(C)CCCN)cc(O)c(O)c12 (stereo unspecified),79.7%,95.2%,64.9%,79.7%,20%,99.9%,103%,59.8%,80.6%,87.5%,106%,92.1%,103%,100%,31.5%,99.7%,91.6%,109%
O=P(OCCCl)(OCCCl)C(O)c1ccccc1Cl (stereo unspecified),89.3%,110%,104%,107%,111%,104%,98.6%,96.8%,106%,109%,98.2%,107%,102%,111%,99%,107%,106%,104%
